CHX counter: counter-screen for Shiga toxin inhibitors: cycloheximide protein synthesis inhibition | actives 12% (n = 300,000) | max response, % | cell reporter, cycloheximide protein synthesis inhibition counterscreen; in the data active = max response mostly above about 13%, no sharp cut-off; inactive = mostly below about 14%; note: read at 38.3 µM for the half of the compounds with a filed dose
Pf growth 96h: P. falciparum growth inhibition at 96 hours. P. falciparum luciferase reporter growth, 96 h. Potency, µM (doses to about 28.7 µM), usual class: inhibitors. actives 6.9% (n = 320,000)
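Readout is luminescence from an integrated firefly luciferase in P. falciparum. Red cells, 2% hematocrit and 0.05% parasitemia final, were cultured with compound through two parasite generations (96 hours) at 37 C, 5% CO2.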
Pf growth 48h: inhibits P. falciparum growth in the first generation, 48 h; P. falciparum luciferase growth in erythrocytes, 48 h; Potency, µM (top dose mostly 28.7 µM), usual class: inhibitors; actives 5.9% (n = 310,000); AID 504832
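Parasite viability was followed by luminescence of a genomically integrated firefly luciferase. Cultures held 0.1% parasitemia at 2% hematocrit (final), incubated under 5% CO2 at 37 C.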
HCMV antiviral: inhibitors of human cytomegalovirus | HFF cells, HCMV-luciferase reporter, 72 h; active compounds read low | activity change, negative = inhibition, % at 57.5 µM | actives 4.5% (n = 410,000) | AID 1259415; in the data active = activity change below about -60%; inconclusive = no clear call, values can overlap the other calls; inactive = above about -39%
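Screen run at 2 compound doses on HFFs infected with reporter HCMV, MOI 1 PFU/cell. Luciferase activity from cell lysates at 72 h post infection gave inhibition relative to buffer-only and Salinomycin wells.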
Shiga inhibitor: Shiga toxin inhibition; inhibition, % at 38.7 µM; Vero cells, Shiga toxin protein synthesis inhibition reporter; actives 9.2% (n = 290,000); in the data active = inhibition mostly above about 28%, no sharp cut-off; inactive = mostly below about 43%
Of the large screens only hits and unclear results are named; the others gave an inactive call. Only some compounds are listed: those with a hit (about 20% of all), similar ones and a draw of the others. Unless noted, calls come from the whole dose curve; as a rule, active = well fitted inhibition curve with a large enough effect; inconclusive = small, poorly fitted or top-dose-only effect, or another doubt; inactive = no such curve, though single readings can be large or run the other way.

COc1ccc(NC(=O)Cn2nnc(C(=O)NCc3cccs3)c2N)cc1	none
CCc1cc(-c2n[nH]c(C)c2-c2nc3ccccc3n2C)c(O)cc1O	Pf growth 96h 13.1µM, Pf growth 48h inconclusive, HCMV antiviral -71.4
C[n+]1ccc(/C=N/Nc2nc(Cl)c(C#N)c(Cl)c2Cl)cc1	none
COc1ccc(CSc2nnc(-c3ccncc3)n2C)cc1F	Pf growth 48h inconclusive, HCMV antiviral inconclusive, Shiga inhibitor 69.7
COc1ccc2c3c([nH]c2c1)[C@H](CO)N(C(=O)c1cccc(F)c1)CC31CCN(S(=O)(=O)c2cccs2)CC1	none (no result: CHX counter, Pf growth 96h, Pf growth 48h, Shiga inhibitor)
COc1ccc(CN(C)C(=O)c2ccc3c(=O)n4c(nc3c2)CCC4)cc1	CHX counter 44.0, Pf growth 96h inconclusive, Shiga inhibitor 110.2
CCCCOc1ccc(C(O)C(CN2CCOCC2)c2ccccc2)cc1 (centres undefined)	Pf growth 96h inconclusive, Pf growth 48h inconclusive, HCMV antiviral inconclusive
CCOc1cccc2cc(-c3cn4cc(C)ccc4n3)c(=O)oc12	Pf growth 96h inconclusive, Shiga inhibitor 36.4
Cc1cc(=O)c2ccc(C(F)(F)F)cc2[nH]1	none
COc1ccc(/C=C2\SC(=O)N(CC(=O)NNC(=O)c3ccccc3O)C2=O)cc1	Pf growth 96h 3.3µM
O=C(CN1c2ccccc2S(=O)(=O)c2ccccc21)Nc1ccccc1F	Pf growth 96h inconclusive, HCMV antiviral -63
N=c1ccn(Cc2ccc(Cl)c(Cl)c2)cc1	Pf growth 48h 0.59µM, HCMV antiviral -97
Cc1ccc(OCC(=O)NCC2(N3CCN(C)CC3)CCCCC2)cc1C	none (no result: CHX counter, Pf growth 96h, Pf growth 48h, Shiga inhibitor)
CC(=O)N1c2ccc(S(=O)(=O)N3CCC(C(=O)Nc4cccc(F)c4)CC3)cc2CC1C (centres undefined)	Pf growth 96h inconclusive, Pf growth 48h inconclusive, HCMV antiviral -61
CCOc1ccccc1NC(=O)CC1C(=O)NCCN1C(=O)c1ccc(F)cc1 (centres undefined)	none (no result: CHX counter, Pf growth 96h, Pf growth 48h, Shiga inhibitor)
COc1cc(C(=O)NC2CCCc3ccccc32)ccc1OCC(=O)Nc1ccc(F)cc1 (centres undefined)	Pf growth 96h 13µM, Pf growth 48h inconclusive
CC(C)C[C@H](NC(=O)CNC(=O)[C@H](C)NC(=O)[C@H](CC(C)C)NC(=O)[C@H](CCCNC(=N)N)NC(=O)[C@H](Cc1cnc[nH]1)NC(=O)[C@@H](NC(=O)[C@@H](N)C(C)C)[C@@H](C)O)C(=O)N[C@@H](CC(C)C)C(=O)N[C@@H](CO)C(=O)N[C@@H](CCCNC(=N)N)C(=O)N[C@@H](CO)C(=O)NCC(=O)NCC(=O)N[C@H](C(=O)N[C@H](C(=O)N[C@@H](CCCCN)C(=O)N[C@@H](CC(N)=O)C(=O)N[C@@H](CC(N)=O)C(=O)N[C@@H](Cc1ccccc1)C(=O)N[C@H](C(=O)N1CCC[C@H]1C(=O)N[C@H](C(=O)N[C@@H](CC(N)=O)C(=O)N[C@H](C(=O)NCC(=O)N[C@@H](CO)C(=O)N[C@@H](CCCCN)C(=O)N[C@@H](C)C(=O)N[C@@H](Cc1ccccc1)C(N)=O)C(C)C)[C@@H](C)O)C(C)C)C(C)C)C(C)C	none (no result: Pf growth 96h, Pf growth 48h, HCMV antiviral)
COc1ccc(-c2cc(C(F)F)nc(-n3nc(C)cc3C)n2)cc1	Pf growth 96h inconclusive, Pf growth 48h 8.3µM
CC(=O)OCCNc1cc(N2CCN(C)CC2)c2noc3c2c1C(=O)c1ccccc1-3	Pf growth 48h inconclusive
Brc1c(-c2ccc3c(c2)OCO3)nc2ncccn12	CHX counter 20, Pf growth 96h inconclusive, Shiga inhibitor 33
Cc1ccccc1NC(=O)CN1C(=O)c2cccnc2Oc2ccc(Cl)cc21	Pf growth 96h inconclusive, Pf growth 48h inconclusive
C/C(=N\NS(=O)(=O)c1ccc(C(C)(C)C)cc1)c1ccccc1	Pf growth 96h inconclusive
O=C(CN1C(=O)CC(c2ccco2)Sc2ccccc21)Nc1cccc(C(F)(F)F)c1 (centres undefined)	none (no result: CHX counter, Pf growth 96h, Pf growth 48h, Shiga inhibitor)
COc1cccc(CSc2nnc(-c3ccncc3)n2N)c1	HCMV antiviral -68.5
O=C(Nc1nc(-c2ccc(F)c(F)c2)cs1)C1=COCCO1	none (no result: CHX counter, Shiga inhibitor)
Cc1ccc2cccc(OCC(=O)c3cc(C)n(Cc4ccco4)c3C)c2n1	CHX counter 25, Pf growth 96h inconclusive, Pf growth 48h 13µM
COc1ccccc1CNC(=O)/C=C/c1ccc(S(=O)(=O)N2CCOCC2)cc1	Pf growth 96h 4.7µM, Pf growth 48h inconclusive
CCn1c(SCC(=O)Nc2nccc(C)n2)nc2ccccc21	none
COc1cccc(-c2nc(SCC(=O)Nc3nc(-c4ccccc4)c(C)s3)[nH]c(=O)c2C#N)c1	Pf growth 96h inconclusive, HCMV antiviral inconclusive
CN1CCN(c2ccc(NC(=O)CN3CCOCC3)cc2F)CC1	Pf growth 96h inconclusive, Pf growth 48h inconclusive
COC(=O)c1c(C)[nH]c(C=O)c1-c1ccccc1	CHX counter 30, Shiga inhibitor 62
CCOc1ccc(S(=O)(=O)N2CCOCC2)cc1NC(=O)Cc1c(F)cccc1Cl	Pf growth 96h inconclusive, HCMV antiviral inconclusive (no result: CHX counter, Shiga inhibitor)
O=C(Cc1ccccc1)N/N=C/c1ccc(S(=O)(=O)O)o1	none
CC(NC(=O)c1ccc([N+](=O)[O-])cc1Cl)C1CC2CCC1C2 (centres undefined)	CHX counter 14, Pf growth 96h inconclusive
CCC(C)NS(=O)(=O)c1ccc(NS(=O)(=O)c2ccc(F)cc2)cc1 (centres undefined)	none (no result: Pf growth 48h)
O=C(N/N=C/c1cc(Br)c(Br)s1)c1ccncc1	Pf growth 96h inconclusive, Pf growth 48h inconclusive, HCMV antiviral -90
COc1cc2c(cc1OC)C(c1ccc(Br)cc1)N(C(=O)c1ccccc1C(=O)O)CC2 (centres undefined)	Pf growth 96h inconclusive
O=C(N/N=C/c1c[nH]c2ccc(Br)cc12)c1ccncc1	none
CC(C)Cc1nnc(NC(=O)CCC(=O)NCc2ccccc2Cl)s1	none
CCCCn1c(SCC(=O)Nc2cc(C(F)(F)F)ccc2Cl)nnc1C(CC)N(C)C (centres undefined)	Pf growth 96h inconclusive, Pf growth 48h 8.28µM, HCMV antiviral inconclusive
O=C(Nc1ccc(F)cc1)C(c1cc2ccccc2o1)N1CCN(c2cccc(C(F)(F)F)n2)CC1 (centres undefined)	none (no result: CHX counter, Pf growth 96h, Pf growth 48h, Shiga inhibitor)
Cc1ccccc1-n1c(SC(C)C(=O)N2CCN(C)CC2)nc2ccccc2c1=O (centres undefined)	Pf growth 96h inconclusive
COc1cc(CN2C(=O)C(CCc3ccccc3)ON=C2c2cnccn2)cc(OC)c1 (centres undefined)	none (no result: CHX counter, Pf growth 96h, Pf growth 48h, Shiga inhibitor)
O=C(COC(=O)C1=COCCO1)Nc1cc(Cl)c(Cl)cc1Cl	none (no result: CHX counter, Pf growth 96h, Pf growth 48h, Shiga inhibitor)
CSc1nc2sc3c(c2c(=O)n1-c1ccccc1)CCC(C(C)(C)C)C3 (centres undefined)	none (no result: CHX counter, Pf growth 96h, Pf growth 48h, Shiga inhibitor)
CC(=O)Nc1nnc(Cc2c[nH]c3ccccc23)s1	none
CNc1oc(-c2ccc(Cl)cc2)nc1P(=O)(c1ccccc1)c1ccccc1	Pf growth 96h 15µM, Pf growth 48h inconclusive
Cc1[nH]c(=O)[nH]c(=O)c1/C=N/NC(=O)CCNC(=O)OC(C)(C)C	CHX counter 18
Cc1nnc(N2CCC(C(=O)NCCc3ccccc3Cl)CC2)c2nn(-c3ccccc3)c(C)c12	HCMV antiviral -91 (no result: CHX counter, Pf growth 96h, Pf growth 48h, Shiga inhibitor)
Cc1cc(C)c2oc(-c3cc(NC(=O)Cc4ccccc4)ccc3Cl)nc2c1	none (no result: CHX counter, Pf growth 96h, Pf growth 48h, Shiga inhibitor)
CCCC(=O)NC(C)c1nc2ccccc2n1Cc1ccccc1 (centres undefined)	none (no result: CHX counter, Pf growth 96h, Pf growth 48h, Shiga inhibitor)
CC(=O)Nc1ccc(S(=O)(=O)NCc2cc(=O)n(C)c(=O)n2C)cc1	none
CCOC(=O)Cc1csc(NC(=O)Nc2ccc(OC(F)(F)F)cc2)n1	CHX counter 23, Pf growth 96h 9.3µM, Pf growth 48h 12µM, Shiga inhibitor 45
O=c1c2nncn2c2cc(C(F)(F)F)ccc2n1CCNc1ncc(C(F)(F)F)cc1Cl	Pf growth 96h inconclusive, Pf growth 48h inconclusive
Cc1ccc(N2C(=O)CN(Cc3sccc3C)C2=S)cc1C	Pf growth 48h 11.7µM, HCMV antiviral inconclusive
O=S(=O)(NCCCSc1ccccc1)c1ccccc1F	none
CCC1CCCCN1CCCNC(=O)c1ccc2c(c1)N(Cc1cccc(C)c1)C(=O)c1ccccc1S2(=O)=O (centres undefined)	HCMV antiviral -64 (no result: CHX counter, Pf growth 96h, Pf growth 48h, Shiga inhibitor)

From PubChem BioAssay
